This is a sample that favours compounds with a hit; in the whole collection about 8.8% have one here.
HT1080-NT tox – kills 2HG-producing HT-1080-NT fibrosarcoma cells. HT-1080-NT fibrosarcoma viability, CellTiter-Glo ATP luminescence, 48 h. Potency, µM (doses to about 46.1 µM), hits mostly cytotoxic. 360,000 compounds, 1.6% hits. AID 686970;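 note: NT is the 2HG producing partner of a matched IDH1 knockdown line; nearly all actives have a fitted effect of over 55% in size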
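HT-1080-NT; 750 cells/well; 5% FBS RPMI; 48 h compound, 37 degrees C; CellTiter-Glo luminescence; curve fitting and curve-class assignment.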
IL-1B inflam inh – blocks inflammasome-driven IL-1 beta release; THP-1 LPS/ATP IL-1B secretion, AlphaLISA, 16 h; active compounds read low; activity change, % at 57.5 µM; 360,000 compounds, 4.7% hits; AID 743279; in the data active = activity change below about -50%; inconclusive = mostly about -30% to -49%
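Secreted IL-1B measured by AlphaLISA bead assay after 16 h compound exposure of THP-1 cells; compounds (final up to 57.5 uM) added 1 h before LPS (250 ng/mL) and ATP (1.25 mM) stimulation; lower signal means less secretion.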
HT1080 IDH1KD tx – toxicity to HT-1080 IDH1 knockdown cells (counter line); AID 686971; Potency, µM (titrated, usually from 46.1 µM), actives largely listed as cytotoxic; HT-1080 IDH1 knockdown viability, ATP luminescence, 48 h; 360,000 compounds, 2% hits
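After a 2 h attachment period, IDH1KD HT-1080 cells took pin-transferred compound for 48 h at 37 °C; ATP-based luminescence after 10 min room-temperature reagent incubation reported viability.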
KB-3-1 cytotox – KB-3-1 parental cell cytotoxicity | KB-3-1 viability, CellTiter-Glo ATP luminescence, 72 h | Potency, µM (highest dose often 46.1 µM), actives largely listed as cytotoxic | 400,000 compounds, 1.4% hits | AID 1347075; note: nearly all actives have a fitted effect of over 60% in size
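Using CellTiter-Glo luminescence, growth of non-resistant KB-3-1 adenocarcinoma cells is assessed 72 h after pin-tool compound addition at 37 °C. Normalized responses across the concentration series yield fitted curves.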
KB-V1 cytotox – KB-V1 MDR subline cytotoxicity; 400,000 compounds, 3.4% hits; Potency, µM (highest dose often 46.1 µM), hits mostly cytotoxic; KB-V1 MDR cells viability, CellTiter-Glo, 72 h; note: nearly all actives have a fitted effect of over 60% in size
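In this primary screen, KB-V1 cells overexpressing P-gp are incubated with library compounds (lowest to highest concentration) for 72 h at 37 degrees C before a luminescent ATP viability read.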
A number is an active result; n = inactive; u = inconclusive; x = no result given. Unless noted, calls come from the whole dose curve; as a rule, active = well fitted curve in the direction sought with a large enough effect; inconclusive = small, poorly fitted or top-dose-only effect, or another doubt; inactive = no such curve, though single readings can be large; an effect the other way counts as inactive or inconclusive.

SMILES	HT1080-NT tox	IL-1B inflam inh	HT1080 IDH1KD tx	KB-3-1 cytotox	KB-V1 cytotox
O=C(NC1CCNCC1)C1CCCCC1	n	n	n	n	n
CCN1CCN(C(=O)C(C)Sc2nc3nc(C)cc(C)n3n2)CC1 (stereo unspecified)	n	-51	n	n	n
CC1(Cc2ccccc2OC(F)(F)F)C(=O)Nc2ccc(OC(F)(F)F)cc21 (stereo unspecified)	u	u	21µM	n	n
CC1CC(C)CN(c2cc(N(C)CCO)c([N+](=O)[O-])c3nonc23)C1 (stereo unspecified)	n	n	n	n	n
Cc1c(C(=O)N(C)Cc2ccccc2)oc2c(Cl)cccc12	n	n	n	u	u
CCCCNc1c(-c2ccc(OC)c(SC(C)CC)c2)nc2cc(C)ccn12 (stereo unspecified)	20.6µM	-85.4	23.1µM	u	n
Cc1cc(C)c(OCCCCNCc2ccccc2)c(Cl)c1	16µM	-86	13µM	u	8.2µM
CCOc1c2c(c(-c3ccc4c(c3)OCO4)c3cc(OC)c(OC)cc13)C(=O)OC2	x	x	x	1.3µM	u
Clc1ccc2oc3c(Cl)ncnc3c2c1	n	-101	n	n	n
Oc1ccc2ccccc2c1CN1CCCC1	n	n	n	n	n
CN(CC(=O)Nc1cccc2ccccc12)C(=O)/C=C/c1cccs1	n	n	n	n	u
Cn1cc(S(=O)(=O)c2ccccc2)n(C)c1=O	n	n	n	n	n
COc1cccc(C(C)(O)c2nc(-c3ccccc3C)cs2)c1 (stereo unspecified)	u	n	u	n	n
COc1ccc(OCc2ccc(-c3nc(C#N)c(N4CCC(C)CC4)o3)o2)cc1	x	x	x	u	n
O=C(Nc1cccc(C(F)(F)F)c1)c1sc(Cl)nc1C(F)(F)F	n	-103	n	n	n
N=C(N)SCc1nc2ccccc2c(=O)n1-c1ccccc1Cl	n	u	n	n	23µM
COc1ccccc1CN(C)C(=O)c1sccc1-c1ccccc1	n	n	n	n	u
COc1ccc(N2CCN(C(=O)COC(=O)[C@@H](NC(=O)OCc3ccccc3)C(C)C)CC2)cc1	n	n	n	n	6.51µM
O=C(O)c1cc(/C=C/c2ccc(N3CCOCC3)cc2)nc2ccccc12	23µM	n	u	n	10µM
COc1ccc(C(CNC(=O)c2cccc(S(=O)(=O)N3CCCCC3)c2)N2CCCC2)cc1 (stereo unspecified)	n	u	n	u	u
C=C1CCC[C@]2(C)C[C@H]3OC(=O)C(CNCCN(CC)CC)[C@H]3CC12 (stereo partly specified)	n	-96.5	u	n	n
CSCCC(NC(=O)c1ccccc1Br)C(=O)N1CCN(C(C)=O)CC1 (stereo unspecified)	n	n	n	n	n
CCOC(=O)C1(Cc2ccccc2C(F)(F)F)CCN(C(C)CCn2cccn2)CC1 (stereo unspecified)	n	-79	n	n	n
CS(=O)(=O)c1cccc(C(=O)OCC(=O)c2ccc3c(c2)OCCO3)c1	n	n	n	n	n
CCOC(=O)C(NC(=O)c1ccccc1)(OCC1(CC)COC1)C(F)(F)F (stereo unspecified)	n	n	n	n	18µM
SMILES	HT1080-NT tox	IL-1B inflam inh	HT1080 IDH1KD tx	KB-3-1 cytotox	KB-V1 cytotox
Cc1ccc(C(=O)C2CCN(CC(=O)NC3CCCCC3)CC2)cc1	n	n	n	n	13µM
COc1cc(C(=O)c2ccc3c(c2)OCO3)cc(OC)c1OC	u	n	2.6µM	4.6µM	3.3µM
COc1ccc(/C=C/C(=O)Nc2ccc(-c3nnc4n3CCCCC4)cc2)c(OC)c1	n	-53	n	n	n
Cc1ccc(C(=O)N(C)c2ccc(OCC(=O)N3c4ccc(C)cc4C4CN(C)CCC43)cc2)cc1 (stereo unspecified)	n	-60	n	n	n
Cc1cc(SCC(=O)Nc2cccc(S(=O)(=O)NC3=NCCCCC3)c2)c(C)cc1Br	u	-64	13µM	n	n
COc1ccc(-c2ccc(SCC(=O)NC3CCCC3)nn2)cc1	n	n	n	n	n
O=C(NCCN1CCOCC1)c1ccc(/C=C2\Sc3ccccc3N(Cc3ccccc3F)C2=O)cc1	n	n	n	n	u
Cc1nncn1-c1ccc(C(=O)Nc2cc(F)ccc2F)cc1	x	x	x	n	n
CC(OC(=O)/C=C/c1ccc2ccccc2n1)C(=O)NCc1ccccc1 (stereo unspecified)	n	-75	n	n	n
COc1ccc(-c2c(-c3ccc4c(c3)OCO4)noc2C)cn1	n	n	n	u	u
COc1cc(O)c(C(CCN2CCCCC2)c2ccc3c(c2)OCO3)c(OC)c1 (stereo unspecified)	n	-81.1	n	n	n
O=C(CNC(=O)c1ccc(Cl)cc1)OCCCOC(=O)CNC(=O)c1ccc(Cl)cc1	n	n	n	x	x
CCCCn1nnnc1C(c1cc2ccccc2o1)N1CCN(c2cc(C)nc3ccccc23)CC1 (stereo unspecified)	18.4µM	n	u	u	u
C/C(=N\N(Cc1ccccc1)c1ccccc1)c1cccnc1	n	-51	n	n	n
COc1ccc(NC(=O)c2cc(-c3sc(NC(=O)c4ccccc4)nc3C)n(-c3ccc(Br)cc3)n2)cc1	n	n	n	n	n
O=C1/C(=C/c2ccc(N3CCCC3)cc2)NC(=S)N1C1CC1	6.3µM	-77	7.9µM	n	n
CCOC(=O)c1cc(C#N)c(SC(C)C(=O)NC2CCCCC2)nc1C (stereo unspecified)	n	n	n	n	n
OC(CNCCNc1ncccc1C(F)(F)F)COc1ccc(F)cc1 (stereo unspecified)	n	-82	u	n	n
C/C(=N\NC(=O)Cc1cccn1C)c1ccc2ccccc2c1	n	-61.4	n	n	n
O=C(O)Cc1cccc(=O)c(O)c1C(=O)O	n	n	n	n	n
CC(C)CNC(=O)C1(C)CCCN1C(=O)c1cccnc1Oc1ccccc1 (stereo unspecified)	n	n	n	n	n
O=C(CSc1nnc(-c2ccco2)n1Cc1ccccc1)c1ccccc1	n	n	n	n	n
O=c1[nH]c2ccccc2c2oc(CCl)nc12	5.8µM	-101	15µM	n	u
COc1ccc(-c2noc(-c3ccccc3C(=O)NCc3ccco3)n2)cc1	n	n	n	n	u
O=C(CN(c1ccccc1F)S(=O)(=O)c1ccccc1)NC1CCCCCC1	n	n	u	n	4.61µM
Nc1ccc(C(=O)N/N=C/c2sc(N3CCOCC3)nc2-c2ccccc2)cc1	n	n	n	n	n
O=c1[nH]c2c(-c3nc(-c4ccc(Cl)cc4)cs3)c(O)cn2c2ccccc12	x	x	x	u	n
O=C(CSc1ccc2c(c1)OCCO2)NC(=O)Cc1ccccc1	n	n	n	n	n
COC(=O)c1ccc(C)c(NS(=O)(=O)c2ccc3c(c2)OCCO3)c1	0.501µM	n	0.708µM	2.31µM	1.16µM

Source: PubChem BioAssay
